Screen size: about 39,000 compounds; about 3,300 (8.5%) were called active. What follows is part of a selection rich in actives, with near analogues and random picks from the rest.

The assay concerns HepG2. Briefly: cytotoxicity call (relative viability < 0.9). The settings on record: 10 µM.
Take `CNC(=O)C[C@@H]1CC[C@H]2[C@@H](COc3ccc(NC(=O)c4ccc(C(F)(F)F)cc4)cc3C(=O)N2C)O1`: the cytotoxicity call was “inactive”.

`CCN1CCN(CC(=O)Nc2ccc(-c3cccc4c(=O)cc(N5CCOCC5)oc34)c3sc4ccccc4c23)CC1`: the cytotoxicity call was “active”.

Consider `C[C@@H]1CN([C@H](C)CO)C(=O)c2cccc(NS(C)(=O)=O)c2O[C@H]1CN(C)C(=O)Nc1ccc2c(c1)OCO2`, for which the cytotoxicity call was “inactive”.

Consider `C[C@H]1CN([C@@H](C)CO)C(=O)Cc2cc(NC(=O)Nc3ccccc3)ccc2O[C@H]1CN(C)Cc1ccc(-c2ccccc2)cc1`, for which the cytotoxicity call is “inactive”.

As for `C[C@H]1CN([C@@H](C)CO)C(=O)Cc2cc(NC(=O)Nc3ccc(F)cc3)ccc2O[C@H]1CN(C)C(=O)Nc1ccc(C(F)(F)F)cc1`, the cytotoxicity call was “inactive”.

As to `C[C@H]1CN([C@@H](C)CO)C(=O)c2cccc(NC(=O)c3nc4ccccc4s3)c2O[C@@H]1CN(C)C(=O)Nc1cccc2ccccc12`, the cytotoxicity call was “inactive”.

For the compound `C[C@H](CO)N1C[C@H](C)[C@@H](CN(C)Cc2ccc(C(F)(F)F)cc2)Oc2ccc(NC(=O)CCCCCC(=O)Nc3ccccc3N)cc2CC1=O`, the cytotoxicity call was “inactive”.

For `CN1C(=O)c2cc(NC(=O)c3ccc(F)cc3)ccc2OC[C@H]2O[C@H](CC(=O)N3CCOCC3)CC[C@H]21`, the cytotoxicity call was “inactive”.

Regarding `C[C@@H]1CN([C@H](C)CO)C(=O)c2cccc(NC(=O)c3ccc(-c4nccs4)cc3)c2O[C@@H]1CN(C)C(=O)Nc1cccc2ccccc12`, the cytotoxicity call is “inactive”.

On to `O=C1CCC(C(=O)O)CC1`, for which the cytotoxicity call is “inactive”.

As to `C[C@@H]1CN([C@@H](C)CO)C(=O)Cc2cc(NC(=O)Nc3ccc(C(F)(F)F)cc3)ccc2O[C@@H]1CN(C)Cc1ccc(C(F)(F)F)cc1`, the cytotoxicity call was “active”.

On to `CO[C@@H]1CN(C)C(=O)c2ccc(NC(=O)c3ccc(F)cc3)cc2OC[C@H](C)N(C(=O)CN(C)C)C[C@@H]1C`, for which the cytotoxicity call was “inactive”.

Turning to `O[C@H]1[C@H](O)[C@@H](O)[C@H](O)[C@@H](O)[C@H]1O`, the cytotoxicity call is “inactive”.

`C[C@@H]1CN([C@H](C)CO)C(=O)c2cc(NC(=O)Nc3cccc4ccccc34)ccc2O[C@@H](C)CCCCO[C@H]1CN(C)Cc1ccccc1`: the cytotoxicity call was “active”.

Regarding `Cc1nc(COP(=O)(O)O)cc2c1[O][Mn][O]c1c(cc(COP(=O)(O)O)nc1C)CN(CC(=O)O)CCN(CC(=O)O)C2`, the cytotoxicity call was “inactive”.

Regarding `COc1ccc(NC(=O)Nc2ccc3c(c2)CC(=O)N([C@@H](C)CO)C[C@H](C)[C@@H](CN(C)Cc2ccc(C(=O)Nc4ccccc4N)cc2)O3)cc1`, the cytotoxicity call is “inactive”.

`CCCN(C)C[C@@H]1Oc2cc(C#Cc3ccc(OC)cc3)ccc2S(=O)(=O)N([C@H](C)CO)C[C@@H]1C`: the cytotoxicity call was “inactive”.

Take `CN(C)CCCNC(=O)C[C@@H]1CC[C@H]2[C@@H](COc3ccc(NC(=O)c4ccc5c(c4)OCO5)cc3C(=O)N2C)O1`: the cytotoxicity call is “inactive”.

In the case of `COc1ccc(S(=O)(=O)N[C@@H]2C=C[C@H](CC(=O)N3CCN(c4ccccc4)CC3)O[C@@H]2CO)cc1`, the cytotoxicity call was “inactive”.

`C[C@@H]1CN([C@H](C)CO)C(=O)c2cc(NC(=O)Nc3cccc4ccccc34)ccc2O[C@H]1CN(C)C(=O)Nc1cccc2ccccc12`: the cytotoxicity call was “inactive”.

Consider `COc1ccc(S(=O)(=O)Nc2ccc3c(c2)C(=O)N([C@@H](C)CO)C[C@@H](C)[C@H](CN(C)CC2CCCCC2)OCCCC[C@@H](C)O3)cc1`, for which the cytotoxicity call is “inactive”.

Regarding `C[C@H](CO)N1C[C@H](C)[C@@H](CN(C)C(=O)Nc2ccc(C(F)(F)F)cc2)Oc2ccc(NC(=O)Cc3ccccc3)cc2C1=O`, the cytotoxicity call is “inactive”.

For the compound `C[C@@H]1CN([C@H](C)CO)C(=O)Cc2cc(NC(=O)C3CC3)ccc2O[C@@H]1CN(C)S(=O)(=O)c1ccc(Cl)cc1`, the cytotoxicity call is “inactive”.

Consider `CC(C)[C@@H](N)c1nc2ccccc2[nH]1`, for which the cytotoxicity call is “inactive”.

In the case of `COc1ccc(S(=O)(=O)N(C)C[C@H]2OCCCC[C@H](C)Oc3ccc(NC(=O)Nc4c(C)noc4C)cc3C(=O)N([C@@H](C)CO)C[C@@H]2C)cc1`, the cytotoxicity call was “active”.

For the compound `CC(C)(C)[S@](=O)N1Cc2cc(C(=O)NCc3ccc4c(c3)OCO4)nc(-c3cccc(-c4cccnc4)c3)c2[C@@H]1CCO`, the cytotoxicity call is “inactive”.

As to `C[C@H](CO)N1C[C@H](C)[C@H](CN(C)Cc2ccc(Cl)c(Cl)c2)Oc2ccc(NS(=O)(=O)c3ccccc3)cc2CC1=O`, the cytotoxicity call is “inactive”.

With `C[C@@H]1CCCCO[C@H](CN(C)S(=O)(=O)c2ccc(Cl)cc2)[C@@H](C)CN([C@H](C)CO)C(=O)c2cc(NC(=O)c3ccccc3)ccc2O1`, the cytotoxicity call is “inactive”.

Consider `Cc1noc(C)c1NC(=O)Nc1ccc2c(c1)CC(=O)N([C@@H](C)CO)C[C@H](C)[C@H](CN(C)C(=O)Nc1cccc3ccccc13)O2`, for which the cytotoxicity call was “inactive”.

`COc1cc(OC)nc([C@@H](NC(=O)C2CCN(CCN3C(=O)c4ccccc4C3=O)CC2)c2ccc(F)cc2)n1`: the cytotoxicity call is “inactive”.

Take `COc1ccc(N)cn1`: the cytotoxicity call was “inactive”.

For `CCOC(=O)N(C)C[C@@H]1OCc2cn(nn2)CCCC(=O)N([C@@H](C)CO)C[C@@H]1C`, the cytotoxicity call was “inactive”.

As for `O=C1O[C@H](c2ccccc2)[C@H](c2ccccc2)N2[C@H]1[C@@H](C(=O)O)[C@]1(C(=O)Nc3ccc(C#CC4(O)CCCCCC4)cc31)[C@H]2c1ccccc1OCCO`, the cytotoxicity call is “inactive”.

On to `Cc1cc(C(=O)O)c(=O)[nH]c1C`, for which the cytotoxicity call was “inactive”.

On to `CC(C)CNC(=O)C(=O)NC(C)C`, for which the cytotoxicity call is “inactive”.

In the case of `C[C@@H]1CN([C@@H](C)CO)C(=O)c2cc(NC(=O)Cc3ccccc3)ccc2O[C@@H]1CN(C)Cc1ccc(C(F)(F)F)cc1`, the cytotoxicity call is “inactive”.

For the compound `C[C@@H]1CN([C@H](C)CO)C(=O)c2cc(NC(=O)Nc3ccc(C(F)(F)F)cc3)ccc2O[C@@H](C)CCCCO[C@@H]1CN(C)S(=O)(=O)c1cn(C)cn1`, the cytotoxicity call is “inactive”.

On to `C[C@H]1CN([C@@H](C)CO)C(=O)Cc2cc(NC(=O)Cn3cnnn3)ccc2O[C@@H]1CN(C)S(=O)(=O)c1ccc(F)cc1`, for which the cytotoxicity call was “inactive”.

Take `CCCCCCCCCCCCCCCCCCCCCCO`: the cytotoxicity call was “active”.

`CC(/C=C/C(=O)NO)=C\c1ccccc1OCc1cn(CC(=O)N2CCN(c3ccccc3)CC2)nn1`: the cytotoxicity call was “inactive”.

On to `C[n+]1c2cc(N)ccc2cc2ccc(N)cc21.[Cl-]`, for which the cytotoxicity call was “active”.

In the case of `C[C@@H]1CN([C@H](C)CO)C(=O)c2cc(NC(=O)CCCCCC(=O)Nc3ccccc3N)ccc2O[C@H]1CN(C)Cc1ccccc1`, the cytotoxicity call was “inactive”.

In the case of `C[C@@H]1CN([C@H](C)CO)C(=O)c2cc(NC(=O)Cc3ccccc3)ccc2O[C@@H](C)CCCCO[C@H]1CN(C)C(=O)Nc1ccc2c(c1)OCO2`, the cytotoxicity call was “inactive”.

For `Cc1cc2nc3c(=O)[nH]c(=O)nc-3n(CC(O)C(O)C(O)CO)c2cc1C` (stereo unspecified), the cytotoxicity call is “inactive”.

For the compound `C[C@H](CO)N1C[C@H](C)[C@H](CN(C)Cc2ccc(-c3ccccc3)cc2)Oc2ccc(NS(=O)(=O)c3ccccc3)cc2CC1=O`, the cytotoxicity call is “active”.

As to `C[C@@H]1CCCCO[C@@H](CN(C)C(=O)Nc2cccc3ccccc23)[C@H](C)CN([C@H](C)CO)C(=O)c2cc(NS(=O)(=O)c3cccs3)ccc2O1`, the cytotoxicity call is “inactive”.

Turning to `C[C@@H]1CN([C@H](C)CO)C(=O)c2cc(NC(=O)Nc3ccc(C(F)(F)F)cc3)ccc2O[C@@H](C)CCCCO[C@@H]1CN(C)C(=O)c1ccccc1`, the cytotoxicity call was “inactive”.

For the compound `O=C(C[C@@H]1C[C@@H]2c3cc(NS(=O)(=O)c4ccc(F)cc4)ccc3O[C@@H]2[C@H](CO)O1)NCCc1ccccc1`, the cytotoxicity call is “inactive”.

On to `COc1ccc(CN(C)C[C@@H]2OCCCC[C@@H](C)Oc3ccc(NC(=O)Nc4ccc(C(F)(F)F)cc4)cc3C(=O)N([C@H](C)CO)C[C@@H]2C)cc1`, for which the cytotoxicity call was “active”.

For the compound `C[C@@H]1CCCCO[C@H](CN(C)Cc2ccc(C(F)(F)F)cc2)[C@@H](C)CN([C@@H](C)CO)C(=O)c2cc(NC(=O)NC3CCCCC3)ccc2O1`, the cytotoxicity call is “active”.

For `O=C(Nc1ccc2c(c1)[C@@H]1C[C@@H](CC(=O)N3CCc4ccccc4C3)O[C@H](CO)[C@@H]1O2)C1CCOCC1`, the cytotoxicity call was “inactive”.

For the compound `C[C@@H]1CCCCO[C@@H](CN(C)C(=O)Nc2cccc3ccccc23)[C@H](C)CN([C@@H](C)CO)C(=O)c2cc(NC(=O)Cc3ccccc3)ccc2O1`, the cytotoxicity call was “inactive”.

As for `CC1CCC2C(C)C(O)OC3OC4(C)CCC1C32OO4` (stereo unspecified), the cytotoxicity call was “active”.

Take `C[C@@H]1CN([C@@H](C)CO)C(=O)Cc2cc(NC(=O)Cc3ccccc3)ccc2O[C@@H]1CN(C)S(=O)(=O)c1ccccc1`: the cytotoxicity call is “inactive”.

Consider `C[C@@H]1CN([C@@H](C)CO)C(=O)Cc2cc(NC(=O)CCN3CCOCC3)ccc2O[C@H]1CN(C)Cc1ccncc1`, for which the cytotoxicity call is “inactive”.

Regarding `CO[C@@H]1CN(C)C(=O)c2ccc(NC(=O)C3CC3)cc2OC[C@H](C)N(C(=O)C2CCOCC2)C[C@H]1C`, the cytotoxicity call is “inactive”.

Consider `COc1ccc(S(=O)(=O)N(C)C[C@H]2OCCCC[C@@H](C)Oc3ccc(NS(=O)(=O)c4ccc(Cl)cc4)cc3C(=O)N([C@@H](C)CO)C[C@H]2C)cc1`, for which the cytotoxicity call was “active”.

As to `C[C@H]1CC=CC[C@@H](c2ccc3c(c2)OCO3)NC(=O)[C@H](Cc2ccccc2)N(C)C(=O)c2ccccc2O1`, the cytotoxicity call was “inactive”.

Regarding `Cc1cc(C(=O)Nc2cccc3c2O[C@@H](CN(C)Cc2ccncc2)[C@H](C)CN([C@H](C)CO)C3=O)n(C)n1`, the cytotoxicity call was “inactive”.

On to `N=C(N)SCCN1C(=O)c2ccccc2C1=O`, for which the cytotoxicity call was “inactive”.

As to `C[C@H]1CN([C@@H](C)CO)C(=O)Cc2cc(NC(=O)Nc3ccc4c(c3)OCO4)ccc2O[C@@H]1CN(C)Cc1ccc(C(=O)Nc2ccccc2N)cc1`, the cytotoxicity call is “inactive”.

The record behind these values is the antibiotic and cytotoxicity screens of Wong et al. (2023).
